Measurements taken from PubChem BioAssay (EPA / NIEHS).
Values joined by “and” are separate entries in the source; they are usually repeats but may differ in a detail not shown here. Equal entries are not always repeated. Results filed as inconclusive are left out. Where a structure was tested more than once in an assay, its records may differ in their call. Active and inactive are the calls of the source. How the source made its calls: active means hit-call score of the fitted dose curve at least 0.9, where 1 is the maximum; inconclusive means response in the unintended direction; inactive means score below 0.9.

Experiments:
[1] = ATG_M_19_XSP2: Attagene TRANS-FACTORIAL Multi-Species (XSP2) HepG2 Assay for M32 Transcription Factor (Internal Marker) (AID 2283822)
In short: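 Internal background marker in a multi-species nuclear receptor TRANS panel: transfected HepG2 cells exposed 24 h, with 3 nM 6-alpha-fluorotestosterone and 1.5 nM norgestrel present. Readout is RT-PCR of reporter transcripts resolved by capillary electrophoresis, gain-of-signal versus DMSO.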

[2] = system: zebrafish Estrogen Receptor (ER2b), gene 317733; experiment: ATG_zfER2b_XSP2: Attagene TRANS-FACTORIAL Multi-Species (XSP2) HepG2 Assay for zebrafish Estrogen Receptor (ER2b) (AID 2283823);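 further: fitted upward as reporter gain over DMSO so potency reflects activation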
In short: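 HepG2 human liver cells transiently transfected with multiplexed GAL4-UAS reporter units expressing chimeric NR-Gal4 proteins; compounds dosed for 24 h. Reporter mRNA quantified by RT-PCR, 6-FAM labelling and capillary electrophoresis; gain-of-signal fitted against DMSO baseline.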

[3] = ATG_M_32_XSP2: Attagene TRANS-FACTORIAL Multi-Species (XSP2) HepG2 Assay for M19 Transcription Factor (Internal Marker) (AID 2283826)
In short: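 Read-out: reporter mRNA quantified by RT-PCR, FAM labeling, HpaI digestion and capillary electrophoresis, 24 h after dosing transfected HepG2 cells. Medium carried 3 nM 6-alpha-fluorotestosterone plus 1.5 nM norgestrel; gain of signal fitted against DMSO.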

[4] = system: frog Estrogen Receptor (ER2), gene 100174814; experiment: ATG_frER2_XSP2: Attagene TRANS-FACTORIAL Multi-Species (XSP2) HepG2 Assay for frog Estrogen Receptor (ER2) (AID 2283828)
In short: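 HepG2 cells transiently transfected with multiplexed GAL4-UAS reporter units expressing chimeric frog ER2–Gal4 protein; reporter mRNA measured 24 h after chemical dosing by RT-PCR, fluorescent labeling and capillary electrophoresis. Gain-of-signal fitted relative to DMSO baseline.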

[5] = biological target: chicken Estrogen Receptor (ERa), ESR1 (gene 396099) (UniProt P06212); experiment: ATG_chERa_XSP2: Attagene TRANS-FACTORIAL Multi-Species (XSP2) HepG2 Assay for chicken Estrogen Receptor (ERa) (AID 2283817);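 further: actives raise reporter signal above DMSO so AC50 reflects ER activation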
In short: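 Transiently transfected HepG2 cells expressing chimeric chicken ERa-GAL4 reporter units, dosed 24 h with 3 nM 6-alpha-fluorotestosterone and 1.5 nM norgestrel present. Reporter mRNA measured by RT-PCR and capillary electrophoresis; gain-of-signal fitted relative to DMSO.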

[6] = system: zebrafish Estrogen Receptor (ER2a), gene 317734; experiment: ATG_zfER2a_XSP2: Attagene TRANS-FACTORIAL Multi-Species (XSP2) HepG2 Assay for zebrafish Estrogen Receptor (ER2a) (AID 2283818);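 further: hits raise reporter mRNA so AC50 reflects activation of zebrafish ER2a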
In short: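 HepG2 cells transiently transfected with GAL4-UAS reporter units and chimeric zebrafish ER2a-Gal4, exposed 24 h; medium contains 3 nM 6-alpha-fluorotestosterone and 1.5 nM norgestrel. Reporter mRNA quantified by RT-PCR, HpaI digestion, capillary electrophoresis; gain versus DMSO.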

[7] = system: chicken Androgen Receptor (AR), gene 422165; experiment: ATG_chAR_XSP2: Attagene TRANS-FACTORIAL Multi-Species (XSP2) HepG2 Assay for chicken Androgen Receptor (AR) (AID 2283819);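 further: hits raise reporter mRNA above DMSO so potency is for activation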
In short: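 HepG2 cells transiently transfected with chicken AR–GAL4 chimeric reporter constructs, stimulated with 3 nM 6-alpha-fluorotestosterone plus 1.5 nM norgestrel, dosed 24 h. Reporter mRNA quantified by RT-PCR and capillary electrophoresis; gain of signal fitted versus DMSO.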

[8] = biological target: Estrogen receptor (Homo sapiens) (UniProt P03372); experiment: ATG_hERa_XSP2: Attagene TRANS-FACTORIAL Multi-Species (XSP2) HepG2 Assay for human Estrogen Receptor (ERa) (AID 2283827)
Method: ATG_XSP2_multi-species_TRANS is a cell-based, multiplexed assay created by modifying the existing Attagene TRANS-FACTORIAL system to include a panel of nuclear receptors from some or all the following species: human (Homo sapiens), mouse (Mus musculus), frog (Xenopus laevis), zebrafish (Danio rerio), chicken (Gallus gallus), and turtle (Chrysemys picta). The ECOTOX-FACTORIAL format uses HepG2, a human liver cell line, with measurements taken at 24 hours after chemical dosing in a 24-well plate. Xsp2 included 3 nM 6-alpha-fluorotestosterone and 1.5 nM norgestrel to stimulate the androgen receptor.ATG_hERa_XSP2 is one of 29 assay components measured or calculated from the ATG_XSP2_multi-species_TRANS assay. It is designed to make measurements of mRNA induction, a form of inducible reporter, as detected with fluorescence intensity signals by Reverse transcription polymerase chain reaction (RT-PCR) and Capillary electrophoresis technology.The assay endpoint ATG_hERa_XSP2 was analyzed in the positive analysis fitting direction relative to DMSO as the negative control and baseline of activity. Using a type of inducible reporter, measures of mRNA for gain-of-signal activity can be used to understand the reporter gene at the transcription factor-level as they relate to the gene ER. Furthermore, this assay endpoint can be referred to as a primary readout, because this assay has produced multiple assay endpoints where this one serves a reporter gene function. To generalize the intended target to other relatable targets, this assay endpoint is annotated to the nuclear receptor intended target family, where the subfamily is steroidal.
Human liver HepG2 cells are transiently transfected with multiple reporter transcription units (MRTUs) in 6-well plates using FuGene 6 reagent (Roche; 3 ml FuGene/1 mg DNA). The MRTU constructs are regulated by a cis-regulating element (promoter). […] A major difference between the CIS and TRANS system is that in CIS activities of endogenous TFs are measured, whereas the TRANS assay evaluates changes in activities of exogenous, chimeric NR-Gal4 proteins. […] At the end of 24 hour incubation, total RNA was isolated using TriZol reagent (Invitrogen). The isolated RNA is then reverse-transcribed using oligo(dT) primer and Mo-MLV reverse transcriptase (Invitrogen) with DNAse I (Ambion) treatment for 30 min. The one-tenth of the produced cDNA was amplified by PCR using Taq DNA polymerase (Invitrogen) and two reporter sequence-specific primers. The PCR products were fluorescently labeled by primer extension with 6-arboxyfluorescein (6-FAM) 5'-labeled reporter sequence-specific primer (2 min at 95 C, 20 s at 68 C and 10 min at 72 C) and these products were digested with 5U of HpaI (New England Biolabs) for 2h at 37 C. The fragments were purified using Qiaquick PCR columns (Qiagen), analyzed on an ABI 3130xL genetic analyzer (Applied Biosystems) with peak positions identified by using a set of X-rhodamine (ROX)-labeled MapMarker1000 molecular weight standards (BioVentures). The raw capillary electrophoresis data was processed using Attagraph software (Attagene).

[9] = biological target: zebrafish Estrogen Receptor (ER1), esr1 (gene 259252) (UniProt P57717); experiment: ATG_zfER1_XSP2: Attagene TRANS-FACTORIAL Multi-Species (XSP2) HepG2 Assay for zebrafish Estrogen Receptor (ER1) (AID 2283816)
In short: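 HepG2 cells transiently transfected with a GAL4-UAS reporter and a chimeric zebrafish ER1-Gal4 construct, dosed 24 h. Reporter mRNA quantified by RT-PCR, labelling, HpaI digestion and capillary electrophoresis, relative to DMSO.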

Measured: AC50

Chain of Estrogen receptor (Homo sapiens) (P03372 whole entry, looked up): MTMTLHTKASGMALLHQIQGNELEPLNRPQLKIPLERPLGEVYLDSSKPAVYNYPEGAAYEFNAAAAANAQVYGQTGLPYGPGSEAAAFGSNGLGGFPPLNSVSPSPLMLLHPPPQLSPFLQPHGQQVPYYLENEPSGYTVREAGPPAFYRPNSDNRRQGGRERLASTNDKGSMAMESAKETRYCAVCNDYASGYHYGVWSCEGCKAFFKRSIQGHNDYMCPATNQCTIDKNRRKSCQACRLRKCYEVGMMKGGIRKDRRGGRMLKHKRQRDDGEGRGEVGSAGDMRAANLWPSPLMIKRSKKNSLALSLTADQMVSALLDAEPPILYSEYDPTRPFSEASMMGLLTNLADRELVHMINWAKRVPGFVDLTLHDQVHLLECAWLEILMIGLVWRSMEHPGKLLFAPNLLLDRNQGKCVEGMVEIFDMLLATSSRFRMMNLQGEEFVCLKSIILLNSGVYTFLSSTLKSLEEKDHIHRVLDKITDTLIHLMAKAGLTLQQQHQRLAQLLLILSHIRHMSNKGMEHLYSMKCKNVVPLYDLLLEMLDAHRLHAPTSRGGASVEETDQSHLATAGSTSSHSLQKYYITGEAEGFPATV
Chain of zebrafish Estrogen Receptor (ER1), esr1 (gene 259252) (P57717 whole entry, looked up, the tested form may be a part): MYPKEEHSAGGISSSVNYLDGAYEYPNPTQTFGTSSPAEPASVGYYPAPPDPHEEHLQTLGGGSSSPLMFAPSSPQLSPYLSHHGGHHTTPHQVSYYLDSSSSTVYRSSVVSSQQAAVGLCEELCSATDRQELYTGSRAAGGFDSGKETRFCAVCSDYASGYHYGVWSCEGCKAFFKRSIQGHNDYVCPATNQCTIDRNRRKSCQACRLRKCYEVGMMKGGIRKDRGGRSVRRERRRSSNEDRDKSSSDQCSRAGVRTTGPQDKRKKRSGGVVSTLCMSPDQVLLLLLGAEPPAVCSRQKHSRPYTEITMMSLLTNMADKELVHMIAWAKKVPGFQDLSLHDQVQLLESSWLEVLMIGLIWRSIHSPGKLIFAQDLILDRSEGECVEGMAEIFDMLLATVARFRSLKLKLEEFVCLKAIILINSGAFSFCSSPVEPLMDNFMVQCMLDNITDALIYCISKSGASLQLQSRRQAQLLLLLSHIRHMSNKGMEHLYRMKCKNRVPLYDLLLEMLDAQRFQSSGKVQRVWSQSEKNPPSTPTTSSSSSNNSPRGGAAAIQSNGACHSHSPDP
Chain of chicken Estrogen Receptor (ERa), ESR1 (gene 396099) (P06212 whole entry, looked up, the tested form may be a part): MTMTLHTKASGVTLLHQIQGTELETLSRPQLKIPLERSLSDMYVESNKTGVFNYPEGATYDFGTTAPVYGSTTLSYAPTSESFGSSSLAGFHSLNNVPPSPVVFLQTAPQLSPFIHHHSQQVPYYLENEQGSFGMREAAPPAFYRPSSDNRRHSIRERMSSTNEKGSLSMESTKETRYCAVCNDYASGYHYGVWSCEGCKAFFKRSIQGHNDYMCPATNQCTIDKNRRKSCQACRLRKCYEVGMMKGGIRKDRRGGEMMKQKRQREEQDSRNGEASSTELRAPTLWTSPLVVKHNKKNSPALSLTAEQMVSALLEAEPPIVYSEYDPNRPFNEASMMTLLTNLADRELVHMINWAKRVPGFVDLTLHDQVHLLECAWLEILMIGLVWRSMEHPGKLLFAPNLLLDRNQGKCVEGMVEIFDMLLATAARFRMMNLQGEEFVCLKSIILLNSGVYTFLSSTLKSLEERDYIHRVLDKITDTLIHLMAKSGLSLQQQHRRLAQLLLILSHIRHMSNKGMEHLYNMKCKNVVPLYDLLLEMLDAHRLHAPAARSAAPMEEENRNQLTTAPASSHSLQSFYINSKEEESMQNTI

CCOCN(C(=O)CCl)c1c(C)cccc1CC
active: [2] 100 µM
inactive: [1] | [3] | [4]

CC1(C)C(C=C(Cl)Cl)C1C(=O)OC(C#N)c1ccc(F)c(Oc2ccccc2)c1 (stereo unspecified)
not listed: [2] | [4] | [9]
inactive: all other assays above

O=S(=O)(O)C(F)(F)C(F)(F)C(F)(F)C(F)(F)C(F)(F)C(F)(F)C(F)(F)C(F)(F)F
inactive: [5] | [6] | [7] | [3]
active: [2] 146 µM

COP(=S)(OC)Oc1ccc([N+](=O)[O-])cc1
active: [5] 27.7 µM and 20.6 µM | [6] 26.7 µM | [2] 39.3 µM | [8] 31.1 µM and 40.7 µM | [4] 100 µM and 36.9 µM
inactive: [9] | [6] | [1] | [2]

Oc1ccc(Cl)cc1Cc1ccccc1
active: [2] 14.6 µM
inactive: [5] | [6] | [4]

CCCN(CCC)c1c([N+](=O)[O-])cc(C(F)(F)F)cc1[N+](=O)[O-]
active: [2] 69.9 µM | [8] 18.8 µM | [4] 100 µM
not listed: [7]
inactive: all other assays above
